PubChem BioAssay (NCI)
The panel holds about 83,000 compounds, 20% with a hit somewhere; the sample as a whole holds those more often.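 Method: cells in 96-well plates; compound added at one concentration; 48 h incubation; percent growth measured; values under 10 scored active.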 Values without a mark were called inactive. Activity calls are given as the source filed them.

Assays:
Assay in all cases: NCI-60 one-dose screen, 48 h (100 = growth as untreated, 0 = no growth, -100 = all killed)
Conditions in all cases: 10 µM unless noted
NCI-H23 lung = tested on: NCI-H23 lung
NCI-H226 lung = tested on: NCI-H226 lung
NCI-H322M lung = tested on: NCI-H322M lung
HOP-62 NSCLC = tested on: HOP-62 NSCLC
NCI-H460 lung = tested on: NCI-H460 lung
HOP-92 NSCLC = tested on: HOP-92 NSCLC
NCI-H522 lung = tested on: NCI-H522 lung
A549/ATCC NSCLC = tested on: A549/ATCC NSCLC
786-0 renal = tested on: 786-0 renal
COLO 205 colon = tested on: COLO 205 colon

Structure (SMILES)	growth (NCI-H23 lung)	growth (NCI-H226 lung)	growth (NCI-H322M lung)	growth (HOP-62 NSCLC)	growth (NCI-H460 lung)	growth (HOP-92 NSCLC)	growth (NCI-H522 lung)	growth (A549/ATCC NSCLC)	growth (786-0 renal)	growth (COLO 205 colon)
NS(=O)(=O)c1ccc(N=Nc2c(O)n(CC(=O)Nc3ccccc3)c3ccccc23)cc1	-19.1% (active)	25.3%	52%	10.8%	4.09% (active)	77.3%	31.6%	0.913% (active)	1.52% (active)	27.6%
Cc1ccc(C(SCCNCc2cc(N(C)C)ccn2)(c2ccccc2)c2ccccc2)cc1	-35.8% (active)	-6.05% (active)	23.1%	-1.31% (active)	-26.6% (active)	-25.4% (active)	-78.8% (active)	-3.31% (active)	-76.6% (active)	-71.6% (active)
Nc1n[nH]c2cccc(C#Cc3cccc(NC(=O)c4cccc(Cl)c4)c3)c12	38.2%	45.8%	49.1%	33.6%	24.7%	9.55% (active)	11.4%	24.7%	11.2%	19.2%
O=C(/C=C/Nc1ccc(Cl)cc1)c1ccc2c(c1)Nc1ccccc1S2	33.1%	8.89% (active)	59.5%	-27.5% (active)	13.3%	13.6%	34.9%	43.1%	-6.27% (active)	62.5%
O=c1[nH]c2ccccc2cc1CSc1cccc(Nc2nccc(-c3ccc4ccccc4c3)n2)c1	91.6%	80.7%	106%	95.3%	98.8%	117%	79%	83.6%	75.2%	102%
COc1ccc(C(=O)/C=C/c2cccc(Cl)c2Cl)cc1S(N)(=O)=O	-15.6% (active)	18.7%	11.5%	-69.2% (active)	-0.608% (active)	21.9%	-56.3% (active)	-2.67% (active)	-71.2% (active)	-79.3% (active)
O=C1NC(=O)c2c1c1c3cc(Br)ccc3[nH]c1c1oc3ccc(F)cc3c21	-23.6% (active)	-0.591% (active)	-11.8% (active)	-42% (active)	-82.6% (active)	-53.2% (active)	-61.6% (active)	53.5%	-40.8% (active)	30.1%
O=C(O)c1cccc(-c2ccc(/C=N/NC(=O)c3[nH]c4ccc(Br)cc4c3-c3ccccc3)o2)c1	86.5%	87.9%	78.9%	68.9%	95.3%	69.1%	-12.6% (active)	100%	84.6%	114%
CC1(c2cc3cc(Cl)ccc3oc2=O)NC(=O)c2c(/C=C/C(=O)OC3CC4CCC3(C)C4(C)C)cccc2N1 (stereo not given)	63.4%	67%	70.5%	71.5%	67.2%	40.8%	36.8%	41.7%	69.9%	48.8%
CN1CCc2c(sc3ncnc(N/N=C/c4ccc(Cl)cc4Cl)c23)C1	12.2%	-59.8% (active)	29.2%	27.1%	10.1%	-47.2% (active)	-34.3% (active)	31.4%	-93.9% (active)	-48% (active)
COc1ccc(C(=O)/C=C/c2ccc(OCc3ccccc3)c(OC)c2)cc1OC	27.1%	79.1%	15.7%	35.3%	5.57% (active)	38.3%	11.3%	14.4%	35.9%	51.5%
COc1cc2c(c(OC)c1OC)C(=O)CC(c1cccc(NC(=O)c3cccc(NC(=O)[C@H](C)NC(=O)OC(C)(C)C)c3)c1)O2 (stereo not given in full)	70.4%	53.1%	105%	73.6%	76.1%	74.4%	21%	59.9%	86.4%	81.8%
O=C(/C=C/c1ccc(O)c(O)c1)NC1CCOC1O (stereo not given)	104%	120%	105%	101%	116%	91.5%	75.6%	99.4%	97.2%	105%
CC(=O)Nc1ccc(C(=O)NC(=S)Nc2ccc(S(N)(=O)=O)cc2)cc1	94.4%	81.9%	92.4%	90.8%	102%	95.4%	73.7%	99.2%	95.5%	105%
CC1=C(C(=O)c2ccccc2)C(c2cccc(Cl)c2Cl)n2c(nc3ccccc32)N1 (stereo not given)	63%	7.18% (active)	72%	14.9%	60.9%	18%	49.9%	53.4%	37.9%	82.3%
N/C(=N\N=C\c1ccc([N+](=O)[O-])cc1)c1c(N)nc(=S)[nH]c1-c1ccc(Cl)cc1Cl	90.2%	82.1%	100%	57%	114%	2.04% (active)	78.5%	101%	54.1%	115%
O=C(O)c1cccc(-c2ccc(/C=N/NC(=O)c3[nH]c4ccc(Br)cc4c3-c3ccccc3)s2)c1	26.4%	57.6%	58.8%	53.2%	42.9%	60.3%	0.263% (active)	68.9%	50.9%	101%
COc1ccc(-c2nc(SCC(C)C)nc(NCCc3c[nH]c4ccccc34)c2C#N)cc1	73.9%	45.1%	87.7%	55.2%	36.6%	50.3%	62.5%	76.6%	56.6%	76.1%
Cc1ccc(-c2nnc3ccc(N/N=C/c4ccccc4)nn23)cc1	60.5%	98%	91.4%	88.5%	68.5%	70.5%	105%	93.1%	99%	98.4%
Clc1cccc(Cl)c1/C=C/c1cc(/C=C/c2ccc(Br)cc2)c2ccccc2n1	98.2%	93%	89.7%	94%	99.5%	86.2%	97.9%	98.2%	92.2%	117%
COc1ccc(C(=O)/C=C/c2ccc(Oc3nc(Nc4ccc(F)cc4)nc(N(C)C)n3)c(OC)c2)cc1	42%	69.7%	80.4%	100%	26.2%	57.4%	49.7%	64.7%	57.3%	93.1%
COc1ccc(CCC2c3c(cc4c(c3OC)OCO4)CCN2C)cc1 (stereo not given)	-48.6% (active)	-59.3% (active)	0.952% (active)	-30.2% (active)	-89.7% (active)	-30% (active)	-81% (active)	9.85% (active)	-67.1% (active)	-73.1% (active)
CN1CCN(/C(=N\c2sc(-c3ccccc3)nc2-c2ccccc2)c2ccccc2)CC1	104%	96.4%	82.8%	97.1%	42.6%	80.2%	87.3%	76.9%	78.7%	42%
COc1ccc(C2=NN(c3ccccc3)C(c3ccc(OC)c(OCc4ccccc4)c3)C2)cc1OC (stereo not given)	99.8%	85.4%	102%	96.7%	105%	109%	78.2%	101%	90.9%	115%
COc1ccc(C2(SCCNCc3cc(N(C)C)ccn3)c3ccccc3C=Cc3ccccc32)cc1	13.5%	50.6%	35.1%	40%	-14% (active)	0.307% (active)	-17.2% (active)	21.3%	23.5%	-29.8% (active)
COc1ccc(C2=NN(c3ccccc3)C(c3ccc(OCc4ccccc4)c(OC)c3)C2)cc1OC (stereo not given)	107%	124%	103%	109%	104%	105%	85.4%	101%	97.1%	94.1%
CCCCSc1nc(NCCc2c[nH]c3ccccc23)c(C#N)c(-c2ccc(OC)cc2)n1	48.3%	60.9%	87.4%	57%	33.4%	47.3%	57.7%	61.3%	54.8%	74.6%
